Reference: PubChem BioAssay
The source made the active and inactive calls.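 The calls were made as follows: active = at least 20% inhibition of 6-phosphogluconate dehydrogenase activity; inactive = the rest.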

These molecules were tested against 6-phosphogluconate dehydrogenase, decarboxylating (Homo sapiens) (UniProt P52209) (assay: 6PGD enzyme inhibitors, primary screen, biochemical, human, recombinant enzyme, NADPH absorbance (AID 1159550)). Details: recombinant 6PGD, NADPH absorbance 341 nm; at 10 µM; hits give high values.
6-phosphogluconate dehydrogenase, decarboxylating (Homo sapiens), sequence (P52209 whole entry, looked up): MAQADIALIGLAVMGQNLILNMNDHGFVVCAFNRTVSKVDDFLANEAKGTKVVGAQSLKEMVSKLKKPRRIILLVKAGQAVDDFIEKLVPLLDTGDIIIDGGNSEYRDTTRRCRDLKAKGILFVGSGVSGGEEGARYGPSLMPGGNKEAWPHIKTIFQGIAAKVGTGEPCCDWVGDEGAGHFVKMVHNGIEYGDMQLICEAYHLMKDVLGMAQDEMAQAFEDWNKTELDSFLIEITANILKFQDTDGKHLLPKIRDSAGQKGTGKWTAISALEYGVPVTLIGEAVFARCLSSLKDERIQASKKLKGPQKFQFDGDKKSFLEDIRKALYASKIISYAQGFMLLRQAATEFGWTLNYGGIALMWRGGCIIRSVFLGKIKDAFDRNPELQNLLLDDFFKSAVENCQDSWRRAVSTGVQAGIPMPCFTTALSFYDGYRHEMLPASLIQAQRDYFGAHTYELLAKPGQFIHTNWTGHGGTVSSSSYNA

inhibition, inactive:
C[C@H](N)[C@H](O)c1cccc(O)c1 13.9%
CN(Cc1cc(Br)cc(Br)c1N)C1CCCCC1 16%
CC(=O)Nc1ccccc1 -5.03%
CC(=O)Nc1ccc(S(=O)(=O)Nc2ccc([N+](=O)[O-])cc2)cc1 0.544%
CCCOc1ccc2nc(NC(=O)OC)[nH]c2c1 2.75%
CN(C)CCOC(=O)C(c1ccccc1)C1(O)CCCC1 (stereo not drawn) -0.0978%
Cc1cc(O)cc(C)c1Cl 0.336%
CCCCCCc1ccc(O)cc1O -8.5%
Nc1ncnc2nc[nH]c12 2.63%
CC(N)C(=O)OC(C)(C)Cc1ccc(Cl)cc1 (stereo not drawn) -7.62%
COc1c2occc2c(OC)c2c(=O)cc(C)oc12 1.04%
CC1=C(C(=O)O)N2C(=O)[C@@H](NC(=O)[C@H](N)c3ccc(O)cc3)[C@H]2SC1 -1.37%
COc1ccc(NS(=O)(=O)c2ccc(N)cc2)nn1 -7.32%
NC[C@H]1O[C@H](O[C@H]2[C@H](O)[C@@H](O[C@H]3O[C@H](CO)[C@@H](O)[C@H](N)[C@H]3O)[C@H](N)C[C@@H]2N)[C@H](N)[C@@H](O)[C@@H]1O 5.79%
CCCCc1nc(Cl)c(CO)n1Cc1ccc(-c2ccccc2-c2nn[nH]n2)cc1 -22.5%
CC(=O)Oc1cccc(O)c1 8.3%
COc1ccc(C(=O)c2ccccc2)c(O)c1 -7.36%
O=C(N[C@H](CO)[C@H](O)c1ccc([N+](=O)[O-])cc1)C(Cl)Cl 15.5%
CCN(CC)CCOC(=O)C(c1ccccc1)C1CCCCC1 (stereo not drawn) 9.92%
Nc1c2ccccc2nc2ccccc12 -6.58%
Oc1c(Br)cc(Br)c2cccnc12 4.35%
C[N+]12CCC(CC1)C(OC(=O)C(O)(c1ccccc1)c1ccccc1)C2 (stereo not drawn) 11.7%
CC(=O)Nc1c(I)cc(I)c(C(=O)O)c1I -3.44%
Cc1c(NC(C)C)c(=O)n(-c2ccccc2)n1C 16.7%
COc1ccc2cc3[n+](cc2c1OC)CCc1cc2c(cc1-3)OCO2 10.3%
NC(N)=N/N=C/c1c(Cl)cccc1Cl 14%
CCN(CC)C(=O)c1cccc(C)c1 9.21%
CC(=O)OCC(COC(C)=O)OC(C)=O 1.31%
CC1(C)OC(=O)NC1=O 10.2%
COc1cnc(NS(=O)(=O)c2ccc(N)cc2)nc1 -8.19%
CCCCC(CC)CN1CN(CC(CC)CCCC)CC(C)(N)C1 (stereo not drawn) -10.4%
Cc1[nH]c(C)c(Cl)c(=O)c1Cl -15%
Cc1nnc(NS(=O)(=O)c2ccc(N)cc2)s1 -8.84%
Nc1ccc(C(=O)O)cc1 6.16%
Nc1nccs1 5.79%
COc1ccc(-c2cc(C(F)F)nn2-c2ccc(S(N)(=O)=O)cc2)cc1F -12.8%
NC(=O)c1ccc([N+](=O)[O-])cc1Cl 10.9%
CCC(=O)O[C@H]1[C@H](O[C@@H]2[C@@H](C)[C@H](O[C@H]3C[C@@](C)(OC)[C@@H](O)[C@H](C)O3)[C@@H](C)C(=O)O[C@H](CC)[C@@](C)(O)[C@H](O)[C@@H](C)C(=O)[C@H](C)C[C@@]2(C)O)O[C@H](C)C[C@@H]1N(C)C 1.5%
